Measurements: article PMC4336329 (PLoS ONE, 2015)
About 14,000 (4.5%) of roughly 310,000 compounds showed an effect of 50% or more. Effects have a minus sign here. The entries come from a sample that favours strong results as a whole.

These molecules were tested against human ether-à-go-go-related gene (hERG) potassium channel (human, UniProt Q12809) (assay: primary screen, population patch clamp on CHO cells stably expressing hERG; higher = less effect of the substance).
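Note: peak tail current of the secondary pulse compared with the same well before compound.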

human ether-à-go-go-related gene (hERG) potassium channel, sequence (Q12809 whole entry, looked up): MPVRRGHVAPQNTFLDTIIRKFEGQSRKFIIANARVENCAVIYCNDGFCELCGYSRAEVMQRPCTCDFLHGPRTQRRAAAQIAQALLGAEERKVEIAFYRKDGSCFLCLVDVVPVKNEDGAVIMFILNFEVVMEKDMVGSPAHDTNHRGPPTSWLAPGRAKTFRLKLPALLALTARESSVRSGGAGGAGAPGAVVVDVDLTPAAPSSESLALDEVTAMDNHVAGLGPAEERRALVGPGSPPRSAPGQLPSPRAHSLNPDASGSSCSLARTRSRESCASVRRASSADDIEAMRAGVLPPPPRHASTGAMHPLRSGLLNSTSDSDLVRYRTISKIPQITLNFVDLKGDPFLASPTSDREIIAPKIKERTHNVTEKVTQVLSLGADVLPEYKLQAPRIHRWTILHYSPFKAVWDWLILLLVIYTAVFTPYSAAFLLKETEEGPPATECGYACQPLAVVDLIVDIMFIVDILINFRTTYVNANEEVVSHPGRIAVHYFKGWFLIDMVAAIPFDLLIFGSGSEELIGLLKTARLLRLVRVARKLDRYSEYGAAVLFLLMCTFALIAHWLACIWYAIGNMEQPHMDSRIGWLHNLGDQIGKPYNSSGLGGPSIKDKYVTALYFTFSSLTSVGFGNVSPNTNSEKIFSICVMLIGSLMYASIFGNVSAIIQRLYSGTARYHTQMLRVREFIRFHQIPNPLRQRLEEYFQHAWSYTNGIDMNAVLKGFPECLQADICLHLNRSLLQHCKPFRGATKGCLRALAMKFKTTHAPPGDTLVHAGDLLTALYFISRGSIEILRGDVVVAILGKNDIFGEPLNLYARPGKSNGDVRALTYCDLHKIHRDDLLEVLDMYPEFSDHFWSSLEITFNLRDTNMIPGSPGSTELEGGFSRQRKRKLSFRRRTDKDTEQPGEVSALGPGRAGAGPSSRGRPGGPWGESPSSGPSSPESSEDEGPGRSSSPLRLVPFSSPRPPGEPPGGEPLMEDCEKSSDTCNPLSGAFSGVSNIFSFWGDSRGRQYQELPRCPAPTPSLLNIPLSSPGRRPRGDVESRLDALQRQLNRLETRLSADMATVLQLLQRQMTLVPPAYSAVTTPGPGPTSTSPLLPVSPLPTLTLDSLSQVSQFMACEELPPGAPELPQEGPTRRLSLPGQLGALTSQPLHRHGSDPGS

| Structure (SMILES) | hERG current change (%, negative = inhibition) at 10uM [%] |
| --- | --- |
| CCNc1oc(-c2cccc3ccccc23)nc1C#N | 15.7 |
| COC(=O)c1ccc(-n2nnnc2SC)cc1 | 3.46 |
| CC(Sc1ccccc1)C(=O)N1CCN(S(=O)(=O)c2ccccc2)CC1 (stereo not drawn) | -8.83 |
| O=C(CSc1ccccn1)Nc1ccc2c(c1)oc1ccccc12 | 12.8 |
| c1ccc2[nH]c(CSc3nnc(-c4ccncc4)o3)nc2c1 | -24.8 |
| Cc1ccc(NC(=O)Nc2cccc3ccccc23)cc1 | 19.5 |
| Cc1ccc(C(=O)c2ccccc2C(=O)O)s1 | -1.28 |
| CCn1c(SCC(=O)Nc2oc(C)c3c(C)n[nH]c(=O)c23)nc2sc(C)c(C)c2c1=O | -61.7 |
| CC(C)Oc1ccc(S(=O)(=O)N2CCOCC2)cc1NC(=O)CC1OC(=O)c2ccccc21 (stereo not drawn) | -25 |
| CCN(CC)S(=O)(=O)c1ccc(Oc2cccc(C(C)=O)c2)nc1 | -65.5 |
| Cc1nnc2ccc(Oc3ccc(-c4ccccc4)cc3)nn12 | -5.63 |
| O=C(NCCN1CCCCC1)Nc1ccc(F)cc1 | -13.1 |
| OC(COc1ccc(F)cc1Cl)CN1CCC(Cc2ccccc2)CC1 (stereo not drawn) | -84.6 |
| CCCCOC(=O)Nc1ccc(C(=O)OCCC)cc1 | -12.9 |
| Cc1nc2ccccc2c(=O)n1/N=C/c1ccc(O)cc1 | 10.9 |
| Cn1c(C(=O)NC2CCCCC2)cc2c(=O)n3ccccc3nc21 | 4.32 |
| O=C(CC1SC(=Nc2ccccc2F)N(CCN2CCOCC2)C1=O)Nc1ccc(F)cc1F (stereo not drawn) | -13.1 |
| CC1CCCCC1NC(=O)CCCCCn1c(=S)[nH]c2ccccc2c1=O (stereo not drawn) | 7.63 |
| Cn1nccc1C(=O)N/N=C/c1cccnc1 | -14.8 |
| COC(CNC(=O)c1ccc2c3c(onc13)-c1ccccc1C2=O)OC | -1.15 |
| O=C(O)CCc1ccc(S(=O)(=O)N2CCOCC2)cc1 | 9.65 |
| Cc1ccc(C(=O)N/C(=C\c2ccc(C(C)C)cc2)C(=O)NCCCN2CCOCC2)cc1 | -72.3 |

| Structure (SMILES) | hERG current change (%, negative = inhibition) at 10uM [%] |
| --- | --- |
| CCCCN(C(=O)NC(=O)Nc1cc(C)ccc1C)S(C)(=O)=O | 17.9 |
| Nc1cc(C(=O)Nc2ccc(Cl)cc2)ccc1N1CC2CC(C1)c1cccc(=O)n1C2 (stereo not drawn) | -62.1 |
| COC(=O)CCCC(=O)N1CCCC(CCC(=O)NCc2ccc(F)c(F)c2)C1 (stereo not drawn) | 0.17 |
| O=C1OC(N2CCN(C/C=C/c3ccccc3)CC2)c2ccccc21 (stereo not drawn) | 9.57 |
| COc1ccc(CC(=O)N(C)C2CCCN(Cc3ccccc3F)C2)cc1OC (stereo not drawn) | -4.9 |
| COc1ccc(NC(=O)C2CCN(C(=O)c3ccc(OC)cc3)CC2)cc1 | -72.2 |
| Cc1ccc(CNC(=O)CCc2c(C)nc3c(c(C)nn3-c3ccc(C)cc3)c2C)cc1 | 10.1 |
| CCOC(=O)c1ccccc1NC1c2ccccc2C(=O)N1C1CCN(C(=O)OCC)CC1 (stereo not drawn) | -56.4 |
| CCn1ncc(C2=NOC(C(=O)Nc3c(C)nn(Cc4ccc(F)cc4)c3C)C2)c1C (stereo not drawn) | 10.3 |
| CCc1nnc(NC(=O)C2CC(=O)N(c3ccc4c(c3)OCCO4)C2)s1 (stereo not drawn) | 4.32 |
| CC(C)CCNC(=O)C1CCN(Cc2cccc(OCc3ccccc3)c2)CC1.O=C(O)C(=O)O | -50.8 |
| CCOCCCNC(=O)CN1CCN(Cc2ccccc2C)C1=O | -5.69 |
| Cc1[nH]n(-c2ccc([N+](=O)[O-])cc2)c(=O)c1C=NCCN1CCN(C(=O)c2ccc(Br)cc2)CC1 | -76.6 |
| O=C(C[n+]1cc(Br)cc2ccccc21)c1ccc(Br)cc1.[Br-] | -83.3 |
| O=C(Nc1ccc(F)cc1F)N1CCN(C/C=C/c2ccccc2)CC1 | -39.9 |
| COC(=O)C1=CNC=C(C(=O)OC)C1c1ccc(Cl)cc1 | -8.91 |
| CC(NC(=O)c1ccc(N(C)C)c([N+](=O)[O-])c1)c1ccc(-n2ccnc2)cc1 (stereo not drawn) | -62.9 |
| Clc1ccccc1Nc1nnc(-c2ccncc2)s1 | -6.07 |
| CCOc1cc2c(cc1OCC)-n1cccc1C(c1ccc(F)cc1)NC2.Cl (stereo not drawn) | 0.0384 |
| COc1ccccc1NS(=O)(=O)c1cc(C)ccc1C | 4.55 |
| O=C(Cc1ccc(S(=O)(=O)N2CCOCC2)s1)OCc1ccc(Cl)cc1 | -20.1 |
| O=S(=O)(NCC(c1cccnc1)N1CCN(c2ccc(F)cc2)CC1)c1cccs1 (stereo not drawn) | -71.7 |

| Structure (SMILES) | hERG current change (%, negative = inhibition) at 10uM [%] |
| --- | --- |
| Cc1ccc(NC(=O)CCCCCN2C(=O)[C@@H]3Cc4ccccc4CN3C2=O)c(C)c1 | 2.68 |
| O=C(NC(=S)NCCc1ccccc1)c1ccco1 | 10.2 |
| COc1cccc(C2c3[nH]c4ccccc4c3CCN2Cc2cccc(C)n2)c1 (stereo not drawn) | -26.6 |
| O=C(NCCOc1ccc(Cl)cc1)C1CC(=O)N(c2ccc3c(c2)OCCO3)C1 (stereo not drawn) | -27.9 |
| COc1ccc(C(CNS(=O)(=O)c2ccc(F)cc2)N2CCN(C)CC2)cc1 (stereo not drawn) | -32.5 |
| CCN1C(Nc2ccccc2)=NC[C@@H]1Cc1ccccc1 | -26 |
| C[N+]1(CC(O)COCC2COc3ccccc3O2)CCOCC1.[I-] (stereo not drawn) | 18.3 |
| CC(C)C(=O)Nc1ccc(S(=O)(=O)N2CCC(c3nc4ccccc4[nH]3)CC2)cc1 | -42.7 |
| COC(=O)c1cc2occc2n1CC(=O)Nc1ccc(OC)c(OC)c1OC | 0.151 |
| Cc1cc(C(=O)N/N=C/c2cc([N+](=O)[O-])ccc2O)c2ccccc2n1 | 6.35 |
| O=C1CN(O)C=C2N=c3ccccc3=C2N1c1ccc([N+](=O)[O-])cc1 | -26.6 |
| Cc1nnc(SCc2nc3ccccc3s2)n1-c1ccccc1 | 2.82 |
| CCc1nc(N2CCN(C(=S)NCCCOC)CC2)c2c3c(sc2n1)CCCC3 | -9.32 |
| COc1ccccc1NC(=O)CSc1ccc2nnc(-c3ccc(C)cc3)n2n1 | -26.6 |
| O=C(Nc1cccc(F)c1)c1cc(-c2ccco2)nc2ccccc12 | 9.26 |
| COc1ccc(C2=NOC(Cn3nc(C(=O)NCc4cccs4)cc3-c3ccccc3)C2)cc1 (stereo not drawn) | -51.3 |
| CCN(CC)CCCNC(=O)c1ccc(CS(=O)(=O)c2ccccc2OC)o1 | 16.3 |
| O=C(NCCCN1CCC(Cc2ccccc2)CC1)c1ccc2nc(N3CCOCC3)sc2c1 | -66.2 |
| O=C(c1ccccc1)c1ccc(OCC(O)CN2CCCC2)cc1 (stereo not drawn) | -45.3 |
| CC(C)CC(=O)Nc1cccc(-c2nc3ccccc3[nH]2)c1 | -16.5 |
| COc1ccc(Cl)cc1C(=O)NC(=S)Nc1ccccc1N1CCOCC1 | 10.2 |
| O=C(CSc1nc(=O)n2ccccc2n1)NCCc1ccccc1 | -1.36 |

| Structure (SMILES) | hERG current change (%, negative = inhibition) at 10uM [%] |
| --- | --- |
| CN(C)S(=O)(=O)Oc1ccsc1C(=O)Nc1ccc(Cl)cc1 | -33.7 |
| Cc1cc(C)n2nc(C(=O)Nc3ccc4c(c3)OCO4)nc2n1 | -1.25 |
| CCOC(=O)c1cnc2c(cnn2C)c1NCc1ccc(OC)cc1 | 16 |
| N=c1c(S(=O)(=O)c2ccc(Cl)cc2)cc2c(=O)n3ccccc3nc2n1CCN1CCOCC1 | -46.4 |
| O=C1c2ccccc2C(=O)N1CCN1CCCCC1 | -6.2 |
| Cl.OC(COCC1COc2ccccc2O1)CN1CCN(c2ccccc2F)CC1 (stereo not drawn) | -58.9 |
| CCc1noc(C)c1C(=O)OCC(=O)NCc1ccccc1 | 2.29 |
| COc1cccc2cc(C(=O)NCc3ccccc3Cl)c(=O)oc12 | 6.78 |
| Cc1ccccc1Nc1nnc(-c2ccc(C(=O)NCCO)cc2)c2ccccc12 | -65.9 |
| Cc1cc(C)n(CC(O)CN(c2cccc([N+](=O)[O-])c2)S(=O)(=O)c2ccccc2)n1 (stereo not drawn) | 7.08 |
| COC(=O)c1c(C)c2c(C)cc3ccccn3c-2c1C(=O)OC | -4.02 |
| CCN1CCN(CCC(=O)Nc2ccc(Br)cc2)CC1.Cl | -24.4 |
| CC1CCCN(C(=O)c2ccccc2OC2CCN(S(C)(=O)=O)CC2)C1 (stereo not drawn) | 11.1 |
| CCOC(=O)C1(CCCc2ccccc2)CCN(C(=O)c2ocnc2C)CC1 | -56.1 |
| Cc1ccc(Nc2nc(C(=O)NCc3ccco3)cs2)cc1 | -13.5 |
| O=C(NCC(c1cccs1)N1CCOCC1)c1cc(S(=O)(=O)N2CCOCC2)c(Cl)cc1Cl (stereo not drawn) | -9.54 |
| Cc1ccc(CNC(=O)CN2C(=O)NC3(CC(C)CC(C)(C)C3)C2=O)cc1 (stereo not drawn) | -3.14 |
| O=C(NCCCCc1ccccc1)c1ccccc1Cl | -9.21 |
| C=CCN1C(=O)C2C(C(=O)NC)C3C=CC2(O3)C1C(=O)NCc1ccc(OC)cc1 (stereo not drawn) | 0.24 |
| O=C(O)c1cccc(Cn2c(Cl)c(/C=N/NC(=O)c3ccccc3O)sc2=O)c1 | 12.6 |
| COc1ccc2[nH]cc(C(O)CN3CCN(c4ccccc4F)CC3)c2c1 (stereo not drawn) | -22 |
